HP1b binding inh: HP1-beta chromodomain-methylated histone interaction inhibition | P83916 | AlphaScreen HP1-beta / biotin-H3K9me3 peptide binding | Potency, µM (series often up to 114 µM), without a hit: top-dose activity change, negative = inhibition, usual class: inhibitors | 390,000 tested, 0.56% active; further: nearly all actives have a fitted effect of over 70% in size
Target sequence (P83916 whole entry, looked up): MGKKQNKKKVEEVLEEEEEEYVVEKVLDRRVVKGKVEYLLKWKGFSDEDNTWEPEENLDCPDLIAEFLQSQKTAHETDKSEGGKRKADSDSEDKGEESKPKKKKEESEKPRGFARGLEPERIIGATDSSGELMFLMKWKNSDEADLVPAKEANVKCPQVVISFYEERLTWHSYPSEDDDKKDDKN
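AlphaScreen: HP1-beta (50 nM) preformed 30 min with biotin-H3(1-18)K9me3 peptide (50 nM) in PBS pH 7.4, 0.01% Tween-20. Compound added for 30 min at RT, then streptavidin donor/nickel chelate acceptor beads (10 ug/mL) for 30 min.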
JMJD2A Tudor inh: blocks the human JMJD2A Tudor domain; AlphaScreen JMJD2A-Tudor / H3K4me3 peptide binding; Potency, µM (top dose mostly 114 µM), inactives show top-dose activity change, negative = inhibition, most hits filed as inhibitors; 390,000 tested, 4.4% active; AID 504339; further: on the % scale 0 is the no-effect control and ±100 the full control effect; nearly all actives have a fitted effect of over 50% in size
BAZ2B block: BAZ2B (human) inhibition. AlphaScreen BAZ2B-H3K14Ac peptide displacement. Potency, µM (doses to about 114 µM), without a hit: at the top dose activity change, negative = inhibition, actives largely listed as inhibitors. 360,000 tested, 4.4% active; further: on the % scale 0 is the no-effect control and ±100 the full control effect; nearly all actives have a fitted effect of over 60% in size
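Compounds, titrated to a top concentration of 110 uM, were incubated 30 min at room temperature with preformed BAZ2B/acetyl-K14 H3 peptide complex (50 nM each). Proximity signal was measured by AlphaScreen after 20 min with beads.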
Sfp inh: blocks B. subtilis Sfp PPTase activity; Biochemical Sfp PPTase activity, qHTS; 310,000 tested, 3.5% active; Potency, µM, for inactives: largest response in the series, negative = inhibition, usual class: inhibitors; AID 1490; Q9F4F7;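 further: the enzyme is Sfp with the accession as filed and its product quenches rhodamine fluorescence; 0% = enzyme reaction without inhibitor and -100% = no enzyme wells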
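Step 1, compound plus 15 nM Sfp-PPTase, 15 min, room temperature. Step 2, add rhodamine-CoA (5 uM) and BHQ-2-YbbR (12.5 uM). Step 3, read 525/598 nm fluorescence at 0 and 30 min.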
G9a block: inhibitors of human histone lysine methyltransferase G9a | Q96KQ7 | G9a H3K9 monomethylation, AlphaScreen, 2 h | Potency, µM (series often up to 102 µM), for inactives: at the top dose activity, negative = inhibition, actives largely listed as inhibitors | 350,000 tested, 8.8% active | AID 504332; further: on the % scale 0 is the no-effect control and ±100 the full control effect; nearly all actives have a fitted effect of over 75% in size
Target sequence (Q96KQ7 913-1193 limits assumed): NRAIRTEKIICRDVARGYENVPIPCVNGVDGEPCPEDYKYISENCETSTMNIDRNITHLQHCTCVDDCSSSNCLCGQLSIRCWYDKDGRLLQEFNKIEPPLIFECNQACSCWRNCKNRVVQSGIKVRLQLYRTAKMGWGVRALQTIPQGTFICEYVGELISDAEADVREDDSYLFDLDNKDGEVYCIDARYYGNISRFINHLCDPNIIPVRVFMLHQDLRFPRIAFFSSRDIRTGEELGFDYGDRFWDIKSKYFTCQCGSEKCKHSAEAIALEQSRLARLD
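AlphaScreen read-out: biotin-H3K9 peptide (500 nM) methylation by 20 nM enzyme with 20 uM SAM, 2 h at room temperature after 15 min compound preincubation; anti-monomethyl H3K9 antibody plus donor/acceptor beads, 10 min dark.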
Starred values were filed as active, the others as inactive; ? = inconclusive; . = no result shown; [ ] = remark or other dose. Only some compounds are listed: those with a hit (about 12% of all), similar ones and a draw of the others. The call rests on the fitted dose curve; in most records, active means well fitted curve in the direction sought with a large enough effect; inconclusive means small, poorly fitted or top-dose-only effect, or another doubt; inactive means no such curve, though single readings can be large; an effect the other way counts as inactive or inconclusive. Potency means the concentration at half of the fitted maximal effect.

SMILES	HP1b binding inh	JMJD2A Tudor inh	BAZ2B block	Sfp inh	G9a block
CC(NC(=O)CN1CCN(c2ccccc2F)CC1)c1ccccc1 (centres undefined)	33.9%	-13.0%	-14.2%	19.8%	12.2%
Cc1c(Cl)cccc1NS(=O)(=O)c1ccccc1	2.6%	-4.9%	.	.	.
Cc1ccc(NC(=O)CSc2nc3c(c(=O)n(C)c(=O)n3C)n2C)cc1	4.4%	-3.3%	-0.8%	14.7%	13.8%
CN(C)c1ccc(C2CC(c3cccc(NS(C)(=O)=O)c3)=NN2C(=O)c2ccccc2)cc1 (centres undefined)	?	-24.8%[11.4 µM]	20µM*	-3.4%	.
COC(=O)c1ccccc1NC(=O)CSc1[nH]c(=O)cc(C)c1C#N	21.3%	-20.1%	-16.8%	20.2%	-6.0%
Cc1ccc(-c2nc3c(c(SCC(=O)N4CCOCC4)n2)Cc2c(CO)cnc(C)c2O3)cc1	29.6%	?	?	3.1%	14.1µM*
O=C(NP(=O)(N1CCCC1)N1CCCC1)C1=C(N2CCOCC2)/C(=C/c2cccc([N+](=O)[O-])c2)CC1	-5.7%	-25.2%	44.7µM*	-5.7%	44.7µM*
O=S(=O)(c1cccc(-c2n[nH]c(=S)o2)c1)N1CCOCC1	-22.4%	?	-12.8%	25.1µM*	14.1µM*
COC(=O)C1C(=O)C2=C(CC1C)NC(=O)CC2c1ccccc1 (centres undefined)	42.4%	-4.1%	10.6%	-21.7%	19.4%[12.7 µM]
COc1ccc(Cn2c(SCc3ccc(C)cc3)nc3cc(OC)c(OC)cc3c2=N)cc1Cl	-21.4%	?	?	3.98µM*	39.8µM*
CCOc1ccc(NC(=O)c2nc(S(=O)(=O)Cc3ccccc3F)ncc2Cl)cc1	48.1%	-4.7%	-2.2%	.	-38.8%[59 µM]
COC(=O)c1ccc(CNCC(O)COc2ccc(-c3ccccc3)cc2)cc1 (centres undefined)	12.9%	-14.7%	-13.3%	-7.2%	7.8%
COc1ccc(-c2cc3ccc(OCC(=O)NCC4CCC(C(=O)O)CC4)cc3oc2=O)cc1 (centres undefined)	41.3%	2.7%	?	13.5%	14.4%[12.7 µM]
CCC(/C=C1\Oc2ccc(OC)cc2N1C)=C\c1sc2ccccc2[n+]1CCCS(=O)(=O)[O-]	38.7%	-10.3%	.	.	.
O=C(C[n+]1ccccc1)N1CCCc2ccccc21	35.3%	15.9%	-16.3%	3.5%	9.9%
O=C(OCC(=O)N1CCCc2ccccc21)c1cccnc1Cl	46.9%	11.7%	3.9%	14.9%	-40.0%
CCS(=O)(=O)c1nc(S(=O)(=O)c2ccc(C)cc2)c(N2CCC(O)CC2)s1	26.5%	-8.3%	-7.0%	5.8%	.
Cc1ccccc1COc1ccc(/C(O)=C2/C(=O)C(=O)N(CCCn3ccnc3)C2c2ccco2)cc1 (centres undefined)	-2.8%	?	-1.9%	?	31.6µM*
O=C(CC1SC(N2CCOCC2)=NC1=O)Nc1ccc(Cl)cc1 (centres undefined)	30.9%	0.3%	6.9%	.	50.1µM*
NS(=O)(=O)c1ccc(N=Nc2ccc(=O)[nH]c2O)cc1	50.1µM*	35.5µM*	44.7µM*	?	-31.4%[2.33 µM]
COC(=O)CNC(c1ccccc1)c1cc(Br)ccc1NC(=O)CCN1CCOCC1 (centres undefined)	4.7%	-29.3%	-27.8%	31.6µM*	3.16µM*
Cc1ccc(-c2nc3c(c(SCC(=O)Nc4ccccc4Cl)n2)Cc2c(CO)cnc(C)c2O3)cc1	35.3%	11.7%	-1.1%	.	4.9%[59 µM]
COc1ccc(NC(=O)CSc2nnc(-c3ccco3)n2N)cc1Cl	64.1%	-25.7%	-5.4%[57.1 µM]	9.7%	27.2%
CCCCCSc1nnc2c(n1)OC(c1cccn1C)N(C(C)=O)c1ccccc1-2 (centres undefined)	?	28.2µM*	?	-1.9%	?
COc1ccc(/C(O)=C2\C(=O)C(=O)N(CCN(C)C)C2c2cccc(OC)c2OC)cc1Cl (centres undefined)	3.4%	?	?	-2.0%	44.7µM*
SMILES	HP1b binding inh	JMJD2A Tudor inh	BAZ2B block	Sfp inh	G9a block
Cc1ccc(Nc2cc(C)c3c(O)cccc3n2)cc1C	-21.3%	?	44.7µM*	50.1µM*	.
O=[N+]([O-])c1ccccc1S(=O)(=O)Nc1ccc(S(=O)(=O)Nc2nccs2)cc1	-13.9%	-23.7%	-20.8%	4.4%	44.7µM*
O=C(NNc1ccccc1)Nc1ccccc1F	3.9%	-13.4%	?	5.6%	50.1µM*
C/C(=N\Nc1ccc([N+](=O)[O-])cc1[N+](=O)[O-])C(C)(C)C(C(=O)O)C(=O)O	-15.8%	22.4µM*	?	-10.3%	?
O=C(CCNC(=O)c1ccc(Br)cc1)Nc1nccs1	20.9%	0.0%	-4.4%	23.5%	12.1%
O=C(O)c1cccc(N/N=C/c2cccnc2)c1	18.5%	-17.1%	-13.2%	23.2%	28.2µM*
COc1ccccc1N1CCN(S(=O)(=O)c2cn(C)nc2C)CC1	29.6%	-12.3%	-14.5%	10.3%	14.0%
Cc1ccc(C#N)c(SCC(=O)Nc2nccs2)n1	40.9%	6.1%	-15.2%	3.9%	?
COC(=O)CCC(=O)c1oc2ccc(Cl)cc2c1NC(=O)CCCN1C(=O)c2ccccc2C1=O	16.0%	-2.0%	6.5%	35.5µM*	-15.7%[0.0925 µM]
COc1ccccc1CNC(=O)COC(=O)CNS(=O)(=O)c1ccc(C)cc1	9.3%	-18.8%	-26.5%	28.2µM*	70.8µM*
CCN(CC(=O)NCc1cccs1)S(=O)(=O)c1ccc(F)c(F)c1F	60.0%	-11.0%	-3.2%	.	-8.1%[0.501 µM]
COc1cc2oc(=O)cc(-c3cccc(-c4cccc(C)c4)c3)c2c(OC)c1OC	33.0%	-9.6%	.	8.0%	40.5%[59 µM]
Cc1ccc(CN2CCC(N3CC(C)OC(C)C3)CC2)cc1 (centres undefined)	?	22.4µM*	56.2µM*	-23.5%	12.6µM*
COCCn1nnnc1CN1CCOCC1	6.8%	-21.9%	-6.2%	-2.1%	50.1µM*
COc1cc(O)c(C(CCN2CCCC2)c2ccc(N(C)C)cc2)c(OC)c1 (centres undefined)	?	22.4µM*	35.5µM*	-21.9%	?
COc1ccc(NC(=O)CN2CCN(CC(=O)Nc3ccccc3Cl)CC2)cc1Cl	9.0%	-4.7%[57.1 µM]	-11.5%	-3.9%	.
CCSc1ncnc2nc[nH]c12	-6.3%[57 µM]	-4.6%[57.1 µM]	.	.	.
O=C(CCCn1c(=O)c2ccccc2n(CC(=O)Nc2cccc(C(F)(F)F)c2)c1=O)NCc1ccc2c(c1)OCO2	16.3%	-3.4%	0.7%	.	-36.2%[59 µM]
Cc1ccc(-n2c(-c3ccccc3)c[nH]c2=S)cc1	-4.8%	11.2µM*	-10.1%	-22.0%	2.82µM*
COc1cc(NC(=O)CSc2nc3nc(C)c(Cc4ccc(C)cc4)c(C)n3n2)cc(OC)c1	59.1%	-23.2%	17.2%	.	5.7%[59 µM]
COc1ccc(/C=N/N2CCN(c3ccccc3OC)CC2)cc1Br	-13.2%	?	39.8µM*	-7.8%	2.8%[0.501 µM]
CCCC(=O)Nc1ccc(-c2csc(N/N=C\c3ccncc3)n2)cc1	24.6%	-19.3%	?	25.1µM*	.

Compound activity (PubChem)
